Where “and” joins values, the source holds several entries; their conditions need not be identical. Equal values may be shown once. Records with an inconclusive call do not appear. Calls of active or inactive are those of the source. The call rests on the fitted dose curve; in most records, active means well fitted curve in the direction sought with a large enough effect; inconclusive means small, poorly fitted or top-dose-only effect, or another doubt; inactive means no such curve, though single readings can be large; an effect the other way counts as inactive or inconclusive.
Tests used:
[1] = tested on: C33A; assay: Primary qHTS to identify gynecologic anti-cancer compounds using libraries of approved drugs and bioactive compounds (AID 1345084); details: Gynecologic cancer cell panel viability, ATPlite luminescence, 48 h; series mostly up to 57.5 µM; further: nearly all actives have a fitted effect of over 55% in size
In short: (§1)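 Cells, 1,000 per well, were allowed to settle for 16 h at 37 C before compound addition. Five concentrations were tested for 48 h, and viability was read by ATPlite luminescence after 15 min at room temperature.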

[2] = tested on: CAOV3; assay: as above; details: Gynecologic cancer cell panel viability, ATPlite luminescence, 48 h; series mostly up to 57.5 µM
In short: as §1

[3] = tested on: CASKI; assay: as above; details: Gynecologic cancer cell panel viability, ATPlite luminescence, 48 h; series mostly up to 57.5 µM
In short: as §1

[4] = tested on: Es-2; assay: as above; details: Gynecologic cancer cell panel viability, ATPlite luminescence, 48 h; series mostly up to 57.5 µM
In short: as §1

[5] = tested on: HeLa; assay: as above; details: Gynecologic cancer cell panel viability, ATPlite luminescence, 48 h; series mostly up to 57.5 µM
In short: as §1

[6] = tested on: Hek293T; assay: as above; details: Gynecologic cancer cell panel viability, ATPlite luminescence, 48 h, control line for the selectivity index; series mostly up to 57.5 µM
In short: as §1

[7] = tested on: JEG-3; assay: as above; details: Gynecologic cancer cell panel viability, ATPlite luminescence, 48 h; series mostly up to 57.5 µM
In short: as §1

[8] = tested on: OV90; assay: as above; details: Gynecologic cancer cell panel viability, ATPlite luminescence, 48 h; series mostly up to 57.5 µM
In short: as §1

[9] = tested on: PA-1; assay: as above; details: Gynecologic cancer cell panel viability, ATPlite luminescence, 48 h; series mostly up to 57.5 µM
In short: as §1

[10] = tested on: SKOV3; assay: as above; details: Gynecologic cancer cell panel viability, ATPlite luminescence, 48 h; series mostly up to 57.5 µM
In short: as §1

[11] = tested on: Tov-21-G; assay: as above; details: Gynecologic cancer cell panel viability, ATPlite luminescence, 48 h; series mostly up to 57.5 µM
In short: as §1

[12] = tested on: Tov112D; assay: as above; details: Gynecologic cancer cell panel viability, ATPlite luminescence, 48 h; series mostly up to 57.5 µM
In short: as §1

[13] = Drug repurposing screens with cells derived from glioblastoma tumor samples (AID 1345199); details: GBM patient neurospheres viability, ATP luminescence, 48 h; further: nearly all actives have a fitted effect of over 40% in size
In short: (§2)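 Four patient lines of CD133+ GBM neurospheres were screened at several concentrations; hits were retested in those lines plus three slower-growing GBM lines, using 48-hour treatment and ATP-based viability.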

[14] = tested on: astro; assay: as above; details: viability, ATP luminescence, 48 h; series mostly up to 45.9 µM
In short: as §2

[15] = at 45.9 µM (top of the series), tumour line B
[16] = at 45.9 µM (top of the series), tumour line D
[17] = at 46 µM (top of the series), tumour line A
On the % scale 0 is the no-effect control and ±100 the full control effect.

CC(=O)OCC1=C(C(=O)O)N2C(=O)[C@@H](N)[C@H]2SC1
inactive: Potency [1] | outcome [2] | outcome [3] | Potency [4] | Potency [5] | outcome [6] | outcome [7] | Potency [8] | Potency [9] | outcome [10] | Potency [11] | Potency [12] | activity, negative = cell killing ([13]; at 21.2 µM (top of the series), tumour line B) -6.05% | activity, negative = cell killing ([13]; at 21.2 µM (top of the series), tumour line D) -13.7% | activity, negative = cell killing ([13]; at 21.3 µM (top of the series), tumour line A) -21.2%

CC[N+]1(CC)CCC(OC(=O)C(O)(c2ccccc2)c2ccccc2)C1 (configuration not stated)
inactive: Potency [1] | outcome [2] | outcome [3] | Potency [4] | Potency [5] | outcome [6] | outcome [7] | Potency [8] | Potency [9] | outcome [10] | Potency [11] | Potency [12]

C[C@]12Cc3cn[nH]c3C[C@@H]1CC[C@@H]1[C@@H]2CC[C@@]2(C)[C@H]1CC[C@]2(C)O
inactive: Potency [1] | outcome [2] | outcome [3] | Potency [4] | Potency [5] | outcome [6] | outcome [7] | Potency [8] | Potency [9] | outcome [10] | Potency [11] | Potency [12]

NC1=NC(=O)C(c2ccccc2)O1 (configuration not stated)
inactive: Potency [1] | outcome [2] | outcome [3] | Potency [4] | Potency [5] | outcome [6] | outcome [7] | Potency [8] | Potency [9] | outcome [10] | Potency [11] | Potency [12] | activity, negative = cell killing [13, 15] -0.343% | activity, negative = cell killing [13, 16] -7.44% | activity, negative = cell killing [13, 17] -19.1% | Potency [14]

O=C1OC(CCN2CCCCC2)OC1(c1ccccc1)c1ccccc1 (configuration not stated)
inactive: Potency [1] | outcome [2] | outcome [3] | Potency [4] | Potency [5] | outcome [6] | outcome [7] | Potency [8] | Potency [9] | outcome [10] | Potency [11] | Potency [12]

C[C@]12CC[C@H]3[C@@H](CC[C@@]45O[C@H]4C(O)=C(C#N)C[C@]35C)[C@H]1CC[C@H]2O
inactive: Potency [1] | outcome [2] | outcome [3] | Potency [4] | Potency [5] | outcome [6] | outcome [7] | Potency [8] | Potency [9] | outcome [10] | Potency [11] | Potency [12]

C#C[C@]1(O)CC[C@H]2[C@@H]3CCC4=CC(=O)CC[C@]4(C)[C@H]3CC[C@@]21C
inactive: Potency [1] | outcome [2] | outcome [3] | Potency [4] | Potency [5] | outcome [6] | outcome [7] | Potency [8] | Potency [9] | outcome [10] | Potency [11] | Potency [12] | activity, negative = cell killing [13, 15] -23.4% and -19.6% | activity, negative = cell killing [13, 16] -13.1% and -15.3% | activity, negative = cell killing [13, 17] -19.9% | Potency [14]

CCC(C)C(C)(COC(N)=O)COC(N)=O (configuration not stated)
inactive: Potency [1] | outcome [2] | outcome [3] | Potency [4] | Potency [5] | outcome [6] | outcome [7] | Potency [8] | Potency [9] | outcome [10] | Potency [11] | Potency [12]

Reference: PubChem BioAssay (NCATS)
